Values without a mark were called inactive. Inconclusive results are not listed. Where a call stands in place of a potency, no number is given. Calls of active or inactive are those of the source. Unless noted, calls come from the whole dose curve; as a rule, active = well fitted curve in the direction sought with a large enough effect in the repeat runs; inconclusive = weak or mixed curves; inactive = no such curve, though single readings can be large; an effect the other way counts as inactive or inconclusive.
What was measured:
[1] = qHTS assay to identify small molecule agonists of H2AX (AID 1224845; active = well fitted activation curve with a large enough effect in the signal ratio in the repeat runs, not every such curve was filed as active; the % refers to the signal ratio)
Method in brief: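 Wild-type CHO-K1 cells plated overnight, then exposed 3 hr at 37C to compounds at 15 concentrations (0.76% DMSO). Lysed, then HTRF anti-pH2AX(S139)-cryptate/anti-H2AX-d2 detection after 24 hr at room temperature; emissions 665 and 620 nm.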

[2] = qHTS assay to identify small molecule agonists of H2AX - cell viability counter screen (AID 1224847; calls by dose curve; note: top concentration of the series differs between compounds; nearly all actives have a fitted effect of over 30% in size)
Method in brief: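 Counter-screen for viability: CellTiter-Glo ATP luminescence read after 3 h compound treatment (15-point titration, 0.76% DMSO final) of CHO-K1 cells at 37C, with 30 min room-temperature reagent incubation.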

[3] = qHTS RealTime-Glo MT Cell Viability Assay in HEK293 cells - 32 hour (AID 1224868); note: nearly all actives have a fitted effect of over 50% in size; note: potency is the fitted concentration of half-maximal effect
Method in brief: (§1)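 Viability tracked continuously by luminescence as live cells reduce a prosubstrate for NanoLuc; HEK293 cells preincubated 5 h, compound-treated at 37 C, and read at 0, 8, 16, 24, 32 and 40 h.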

[4] = A CellTox Green Cytotoxicity Assay to monitor cytotoxicity in HEK293 cells - 0 hour (AID 1224869); note: nearly all actives have a fitted effect of over 50% in size
Method in brief: (§2)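 HEK293 cells premixed with CellTox Green dye were seeded at 600 cells/well and left 5 h at 37 C/5% CO2 before pin transfer of 23 nL compound in DMSO. Fluorescence from dye bound to dead-cell DNA was read during 40 h treatment.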

[5] = qHTS RealTime-Glo MT Cell Viability Assay in HepG2 cells - 40 hour (AID 1224870); note: nearly all actives have a fitted effect of over 50% in size
Method in brief: (§3)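 HepG2 cells mixed with RealTime-Glo MT reagents (NanoLuc plus cell-permeant prosubstrate) were seeded at 600 cells/well, incubated 5 h at 37 C/5% CO2, then pinned with compounds in DMSO; nonlytic luminescence tracked viability during 40 h treatment.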

[6] = A CellTox Green Cytotoxicity Assay to monitor cytotoxicity in HEK293 cells - 40 hour (AID 1224871); note: nearly all actives have a fitted effect of over 45% in size
Method in brief: as §2

[7] = qHTS RealTime-Glo MT Cell Viability Assay in HEK293 cells - 16 hour (AID 1224872); note: top concentration of the series differs between compounds; nearly all actives have a fitted effect of over 50% in size
Method in brief: as §1

[8] = qHTS RealTime-Glo MT Cell Viability Assay in HepG2 cells - 8 hour (AID 1224873); note: nearly all actives have a fitted effect of over 55% in size
Method in brief: as §3

[9] = qHTS RealTime-Glo MT Cell Viability Assay in HEK293 cells - 40 hour (AID 1224874); conditions: RealTime-Glo luminescence; max response: hits give low values; note: nearly all actives have a fitted effect of over 50% in size; note: potency is the fitted concentration of half-maximal effect
Method in brief: (§4)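 HEK293 cells mixed with RealTime-Glo reagents (NanoLuc plus cell-permeant prosubstrate) at 600 cells/well, preincubated 5 h at 37 C/5% CO2, then given 23 nL compound in DMSO. Nonlytic luminescence from viable cells was read at 0, 8, 16, 24, 32 and 40 h.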

[10] = A CellTox Green Cytotoxicity Assay to monitor cytotoxicity in HEK293 cells - 24 hour (AID 1224875); note: nearly all actives have a fitted effect of over 45% in size
Method in brief: as §2

[11] = A CellTox Green Cytotoxicity Assay to monitor cytotoxicity in HepG2 cells - 16 hour (AID 1224876); note: nearly all actives have a fitted effect of over 45% in size
Method in brief: (§5)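 HepG2 cells were seeded together with the CellTox Green dye at 600 cells/well, left 5 h at 37 C/5% CO2, then given compounds in DMSO. Fluorescence from dye bound to dead-cell DNA was read repeatedly over 40 h of treatment at 37 C.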

[12] = A CellTox Green Cytotoxicity Assay to monitor cytotoxicity in HepG2 cells - 24 hour (AID 1224878); note: nearly all actives have a fitted effect of over 45% in size; note: potency is the fitted concentration of half-maximal effect
Method in brief: as §5

[13] = A CellTox Green Cytotoxicity Assay to monitor cytotoxicity in HepG2 cells - 40 hour (AID 1224879); note: nearly all actives have a fitted effect of over 40% in size; note: potency is the fitted concentration of half-maximal effect
Method in brief: as §5

[14] = qHTS RealTime-Glo MT Cell Viability Assay in HEK293 cells - 0 hour (AID 1224880)
Method in brief: as §4

[15] = qHTS assay to identify small molecule agonists of the estrogen related receptor (ERR) signaling pathway from Tox21 library (AID 1224849; calls by dose curve; note: nearly all actives have a fitted effect of over 15% in size); conditions: ERR reporter cell line, ONE-Glo luciferase, 18 h; at 92.4 µM (top of the series) unless noted
Method in brief: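 ERR reporter cell line (NTP) seeded, rested 6 h at 37 C/5% CO2, then pinned with Tox21 compounds in DMSO. After 18 h at 37 C, ONE-Glo luciferase luminescence was read following 30 min at room temperature.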

[16] = qHTS RealTime-Glo MT Cell Viability Assay in HepG2 cells - 24 hour (AID 1224867); note: nearly all actives have a fitted effect of over 50% in size
Method in brief: (§6)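 Viability was tracked continuously by NanoLuc luminescence from prosubstrate reduced by living HepG2 cells, at successive time points over 40 h of compound exposure. Cells with reagent were preincubated 5 h at 37 °C before compound addition.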

[17] = qHTS RealTime-Glo MT Cell Viability Assay in HepG2 cells - 32 hour (AID 1224877); note: nearly all actives have a fitted effect of over 55% in size
Method in brief: as §6

[18] = qHTS assay to identify small molecule agonists of the hypoxia (HIF-1) signaling pathway (AID 1224846; active = well fitted activation curve with a large enough effect in the signal ratio in the repeat runs, not every such curve was filed as active; the % refers to the signal ratio)
Method in brief: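 HRE-bla ME-180 cells (beta-lactamase reporter under hypoxia response element) were plated at 2,000 cells/well in medium with 0.5% dialyzed FBS, rested 5 hrs, then given compounds in DMSO for 17 hrs at 37C, 5% CO2. Reporter induction was read with CCF4-AM FRET substrate.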

[19] = qHTS assay to identify small molecule antagonists of the estrogen related receptor (ERR) signaling pathway from Tox21 library (AID 1224848); note: nearly all actives have a fitted effect of over 50% in size; note: potency is the fitted concentration of half-maximal effect
Method in brief: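 Cells: ERR line, 2,000/well; 6 h preincubation 37 C/5% CO2. Cpd in DMSO via pin tool; 18 h, 37 C. ONE-Glo, 30 min RT, luminescence.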

Row | Structure (SMILES) | Potency [1] | Potency [2] | Potency [3] | Potency [4] | Potency [5] | Potency [6] | Potency [7] | Potency [8] | max response [9] [%] | Potency [10] | Potency [11] | Potency [12] | Potency [13] | Potency [14] | activity change, positive = activation [15] | Potency [16] | Potency [9] | Potency [17] | outcome [18] | Potency [19]
1 | CCCCCCCCCC(=O)OCC | inactive | inactive | inactive | inactive | inactive | inactive | inactive | inactive | -6.56 | inactive | inactive | inactive | inactive | inactive | – | – | – | – | – | –
2 | CC[C@]12CCCN3CCc4c(n(c5ccccc45)C(=O)C1)[C@@H]32 | – | inactive | 4.77 µM (active) | inactive | inactive | – | – | inactive | – | inactive | inactive | inactive | 6.74 µM (active) | inactive | -17.2% [at 42.5 µM] | inactive | 4.25 µM (active) | inactive | – | –
3 | CC(C(=O)O)c1ccc(-c2ccccc2)c(F)c1 (stereo unspecified) | inactive | – | inactive | inactive | – | inactive | inactive | inactive | -0.192 | inactive | – | 54.9 µM (active) | – | inactive | – | inactive | – | inactive | – | –
4 | CCCCCCOC(=O)CCC | inactive | inactive | inactive | inactive | inactive | inactive | inactive | inactive | 6.13 | inactive | inactive | inactive | inactive | inactive | – | – | – | – | – | –
5 | CC(=O)CC(=O)c1ccccc1 | – | inactive | – | inactive | – | inactive | inactive | – | – | inactive | inactive | inactive | inactive | inactive | 14.5% | inactive | – | inactive | inactive | inactive
6 | CCN(CC)CCOc1ccc2c(c1)C(=O)c1cc(OCCN(CC)CC)ccc1-2 | – | – | 13.4 µM (active) | inactive | – | – | – | – | – | inactive | – | – | 26.8 µM (active) | inactive | -38.3% [at 42.5 µM] | – | 15.1 µM (active) | – | inactive | 18.8 µM (active)
7 | CC(=O)O[C@H]1C[C@@H]2CC[C@@H]3[C@H](CC[C@@]4(C)[C@H]3C[C@H]([N+]3(C)CCCCC3)[C@@H]4OC(C)=O)[C@@]2(C)C[C@@H]1N1CCCCC1 | – | inactive | inactive | inactive | – | inactive | inactive | inactive | 3.64 | inactive | inactive | inactive | inactive | inactive | – | inactive | – | inactive | inactive | –
8 | OCC1CC2CC1C1CCC(CO)C21 (stereo unspecified) | inactive | inactive | inactive | inactive | inactive | inactive | inactive | inactive | -17.3 | inactive | inactive | inactive | – | inactive | -2.51% | inactive | – | inactive | – | inactive
9 | Cc1ccccc1N=Nc1ccc(N=Nc2c(O)ccc3ccccc23)c(C)c1 | – | – | inactive | inactive | inactive | inactive | – | inactive | 1.3 | inactive | inactive | inactive | inactive | inactive | 11.4% [at 42.5 µM] | inactive | – | – | inactive | inactive
10 | Cc1ccc(O)c([C@H](CCN(C(C)C)C(C)C)c2ccccc2)c1 | – | inactive | inactive | inactive | inactive | inactive | – | inactive | – | inactive | inactive | 21.3 µM (active) | 23.9 µM (active) | inactive | – | inactive | – | inactive | inactive | –
11 | CN(C(=O)CCCOc1ccc2[nH]c(=O)ccc2c1)C1CCCCC1 | inactive | inactive | – | inactive | inactive | inactive | – | – | – | inactive | inactive | inactive | inactive | inactive | -12.9% [at 42.5 µM] | – | – | inactive | – | –
12 | C[C@H](CCC(=O)O)[C@H]1CC[C@H]2[C@@H]3[C@H](O)C[C@@H]4C[C@H](O)CC[C@]4(C)[C@H]3CC[C@]12C | inactive | inactive | – | inactive | inactive | – | – | inactive | – | inactive | inactive | – | inactive | inactive | – | inactive | – | – | – | inactive
